Measurements published in PubChem BioAssay (Tox21).
Results filed as inconclusive are left out. The source made the active and inactive calls. Unless noted, the call rests on the fitted dose curve.

How the values were obtained:
[1] = Nuclear factor erythroid 2-related factor 2/antioxidant responsive element (Nrf2/ARE) small molecule agonists: qHTS cell viability counter screen in human keratinocytes (AID 1919968; active means well fitted curve in the direction sought with a large enough effect in the repeat runs; an effect the other way counts as inactive or inconclusive; further: nearly all actives have a fitted effect of over 55% in size)
In short: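 Fluorescence read-out from CellTiter-Fluor after 1 h at 37 C. Wells held HaCaT-derived ARE-luciferase reporter cells (1,500/well) treated 23 h with DMSO-dissolved compounds. Run in the same wells as the luciferase agonist read.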

[2] = Nuclear factor erythroid 2-related factor 2/antioxidant responsive element (Nrf2/ARE) small molecule agonists: luciferase reporter gene qHTS assay in human keratinocytes (AID 1919969); further: nearly all actives have a fitted effect of over 35% in size
[3] = molecular target: Gonadotropin-releasing hormone receptor (Homo sapiens) (UniProt P30968); assay: Human gonadotropin-releasing hormone receptor (GnRHR) small molecule agonists, calcium flux assay in GnRHR-HEK293 cells (AID 1920063); further: nearly all actives have a fitted effect of over 35% in size
In short: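 Calcium-dye fluorescence, Ex/Em=480/540, recorded every 1 sec over 3 min after compound addition to GnRHR-HEK293 cells. Cells had been seeded 18 hours earlier and dye-loaded for 1 hour at 37 C. Fifteen concentrations, triplicates.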

[4] = molecular target: KiSS-1 receptor (Homo sapiens) (UniProt Q969F8); assay: Human kisspeptin (KISS1R) small molecule agonists, calcium flux assay in KISS1R-HEK293 cells (AID 1920064; active means well fitted curve in the direction sought with a large enough effect in the repeat runs; an effect the other way counts as inactive or inconclusive)
In short: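 Calcium flux read-out: kinetic fluorescence at Ex/Em=480/540, 1 s intervals over 3 min, after pin-tool compound addition to dye-loaded KISS1R-HEK293 cells. Fifteen concentrations, triplicates.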

[5] = p53 small molecule agonists, cell-based qHTS assay with rat liver microsomes (AID 1963578)
In short: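 Metabolic activation is supplied by rat liver microsomes with NADPH (each 0.5 mg/mL final). p53RE-bla cells incubate with compound 16 h at 37 C; reporter activity is measured by LiveBLAzer fluorescence.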

[6] = p53 small molecule agonists, cell-based qHTS assay with human liver microsomes: qHTS cell viability counter screen (AID 1963579); further: nearly all actives have a fitted effect of over 45% in size
In short: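 After the 460/530 nm beta-lactamase read, CellTiter-Glo was added to the same wells and luminescence measured after 30 min at room temperature, giving viability of p53RE-bla cells treated 16 h with compounds plus microsomes and NADPH.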

[7] = p53 small molecule agonists, cell-based qHTS assay with rat liver microsomes: qHTS cell viability counter screen (AID 1963580); further: nearly all actives have a fitted effect of over 45% in size
In short: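 Luminescent ATP readout (CellTiter-Glo, 30 min at room temperature) reports viability of p53RE-bla HCT-116 cells after 16 h at 37 C with test compounds under metabolic activation by rat liver microsomes and NADPH at 0.5 mg/mL final each.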

[8] = p53 small molecule agonists, cell-based qHTS assay: qHTS cell viability counter screen (AID 1963581); further: nearly all actives have a fitted effect of over 45% in size
In short: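 Cytotoxicity read-out: ATP-based luminescence (CellTiter-Glo, 30 min RT) measured in the same wells as the p53 reporter assay, HCT-116 p53RE-bla cells, 16 h compound exposure at 37 C.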

[9] = p53 small molecule agonists, cell-based qHTS assay (AID 1963582; active means well fitted activation curve with a large enough effect in the signal ratio in the repeat runs, not every such curve was filed as active; the % refers to the signal ratio)
In short: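 Fluorescence intensity read-out of a beta-lactamase reporter under a p53 response element. Cells were exposed to DMSO-dissolved compounds for 16 h at 37 C, then developed with FRET substrate for 2 h at RT.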

[10] = molecular target: 5-hydroxytryptamine receptor 2A (Homo sapiens) (UniProt P28223); assay: 5-hydroxytryptamine receptor 2A (HTR2A) small molecule antagonists, cell-based qHTS assay (AID 1963586); further: nearly all actives have a fitted effect of over 45% in size
In short: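 CHO cells stably expressing human HTR2A were plated for 18 h at 37 C, then loaded with calcium dye for 1 h. Compounds were preincubated 5 min at room temperature before DOI (4 nM solution) was added. Kinetic fluorescence was read for 3 min.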

[11] = molecular target: 5-hydroxytryptamine receptor 2A (Homo sapiens) (UniProt P28223); assay: 5-hydroxytryptamine receptor 2A (HTR2A) small molecule agonists, cell-based qHTS assay (AID 1963587); further: nearly all actives have a fitted effect of over 30% in size
In short: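 HTR2A-CHO cells, plated 18 h at 37 C/5% CO2, dye-loaded 1 h at 37 C; compounds in DMSO added by pin tool (agonist mode). Intracellular calcium flux read as kinetic fluorescence on FDSS over 2 min at 1 s intervals.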

[12] = molecular target: Muscarinic acetylcholine receptor M1 (Homo sapiens) (UniProt P11229); assay: Cholinergic receptor muscarinic 1 (CHRM1) small molecule antagonists, cell-based qHTS assay (AID 1963588); further: nearly all actives have a fitted effect of over 40% in size
In short: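 Compounds were tested at 15 concentrations in three independent runs. Dye-loaded CHRM1-CHO cells were exposed 5 min at room temperature before stimulation by acetylcholine added at 50nM. Intracellular calcium was read kinetically on FDSS for 3 min.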

[13] = molecular target: Muscarinic acetylcholine receptor M1 (Homo sapiens) (UniProt P11229); assay: Cholinergic receptor muscarinic 1 (CHRM1) small molecule agonists, cell-based qHTS assay (AID 1963589); further: nearly all actives have a fitted effect of over 35% in size
In short: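 Calcium flux read-out: kinetic fluorescence at 1 sec intervals after pin-tool compound addition to dye-loaded CHRM1-CHO cells (human M1). Agonist mode; 15 concentrations tested in triplicate independent runs.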

[14] = cAMP Responsive Elements (CRE) small molecule agonists, cell-based qHTS assay (AID 1963590)
In short: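 Beta-lactamase reporter readout: LiveBLAzer B/G FRET substrate, 2 h at room temperature, added after 3 h compound treatment of CRE-bla HEK 293T cells at 37 C/5% CO2.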

[15] = cAMP Responsive Elements (CRE) small molecule antagonists, cell-based qHTS assay (AID 1963591; active means well fitted inhibition curve with a large enough effect in the signal ratio in the repeat runs, not every such curve was filed as active; the % refers to the signal ratio)
In short: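 HEK293T CRE-bla; 18 h preincubation; compound pin-transfer; NKH477 0.25 uM final, 3 h, 37 C; LiveBLAzer FRET substrate 2 h RT.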

[16] = molecular target: Beta-2 adrenergic receptor (Homo sapiens) (UniProt P07550); assay: Adrenergic beta2 receptor (ADRB2) small molecule antagonists, cell-based qHTS assay (AID 1963592); further: series mostly up to about 92 µM; nearly all actives have a fitted effect of over 50% in size
In short: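 Assay format: CHO-ADRB2 cells, 18-20hr seeding at 37C/5% CO2, then compound plus 1nM isoproterenol agonist mix for 0.5hr RT. Homogeneous time-resolved fluorescence cAMP detection after 1hr, expressed as 665/615 nm ratio.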

[17] = molecular target: D(2) dopamine receptor (Homo sapiens) (UniProt P14416); assay: Dopamine D2 receptor (DRD2) small molecule agonists, cell-based qHTS assay (AID 1963594); further: nearly all actives have a fitted effect of over 35% in size
In short: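 HEK293 cells stably expressing DRD2 were cultured 24 h at 37 C, then given Ro20-1724 (0.1 mM final) and compounds for 10 min at room temperature. NKH477 (200nM) was then added for 30 min. cAMP was read by HTRF.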

[18] = molecular target: D(2) dopamine receptor (Homo sapiens) (UniProt P14416); assay: Dopamine D2 receptor (DRD2) small molecule antagonists, cell-based qHTS assay (AID 1963595; active means well fitted inhibition curve with a large enough effect in the signal ratio in the repeat runs, with a control signal flat; the % refers to the signal ratio)
In short: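 DRD2-HEK293; 0.1 mM Ro20-1724; cpd 10 min RT; NKH477 200 nM + quinpirole 12 nM, 30 min RT; HTRF cAMP (cAMP-d2/anti-cAMP cryptate), 665/620 nm ratio after 1 h.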

[19] = molecular target: Beta-2 adrenergic receptor (Homo sapiens) (UniProt P07550); assay: Adrenergic beta2 receptor (ADRB2) small molecule agonists, cell-based qHTS assay (AID 1963593);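 further: CHO cells stably overexpressing human ADRB2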
In short: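 CHO cells stably over-expressing ADRB2 were plated overnight at 37C, then dosed with compounds plus a stimulation mix containing 100uM IBMX and 25uM Ro-20-1724 for 0.5hr at room temperature. cAMP was measured by HTRF competition, 1hr.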
On the % scale 0 is the no-effect control and ±100 the full control effect.

Sequence of Gonadotropin-releasing hormone receptor (Homo sapiens) (P30968 whole entry, looked up): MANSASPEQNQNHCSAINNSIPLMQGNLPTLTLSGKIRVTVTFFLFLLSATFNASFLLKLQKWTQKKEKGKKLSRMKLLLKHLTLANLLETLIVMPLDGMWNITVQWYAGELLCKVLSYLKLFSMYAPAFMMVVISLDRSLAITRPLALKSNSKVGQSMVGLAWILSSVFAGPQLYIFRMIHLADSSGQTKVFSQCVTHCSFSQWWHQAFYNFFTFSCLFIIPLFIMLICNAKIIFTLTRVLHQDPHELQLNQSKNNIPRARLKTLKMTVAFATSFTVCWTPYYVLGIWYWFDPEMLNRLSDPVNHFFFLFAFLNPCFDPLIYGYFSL
Sequence of KiSS-1 receptor (Homo sapiens) (Q969F8 whole entry, looked up): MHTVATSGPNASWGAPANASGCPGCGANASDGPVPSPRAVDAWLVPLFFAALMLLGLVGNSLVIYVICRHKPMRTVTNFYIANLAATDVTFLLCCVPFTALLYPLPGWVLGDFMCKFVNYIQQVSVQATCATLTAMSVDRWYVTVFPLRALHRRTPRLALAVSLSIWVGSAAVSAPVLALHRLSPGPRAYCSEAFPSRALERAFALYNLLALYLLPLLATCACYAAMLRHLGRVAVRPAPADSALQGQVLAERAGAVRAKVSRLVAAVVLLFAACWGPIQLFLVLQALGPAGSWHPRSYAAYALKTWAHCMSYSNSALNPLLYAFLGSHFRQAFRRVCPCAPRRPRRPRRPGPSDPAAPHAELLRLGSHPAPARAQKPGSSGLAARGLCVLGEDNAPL
Sequence of Beta-2 adrenergic receptor (Homo sapiens) (P07550 whole entry, looked up): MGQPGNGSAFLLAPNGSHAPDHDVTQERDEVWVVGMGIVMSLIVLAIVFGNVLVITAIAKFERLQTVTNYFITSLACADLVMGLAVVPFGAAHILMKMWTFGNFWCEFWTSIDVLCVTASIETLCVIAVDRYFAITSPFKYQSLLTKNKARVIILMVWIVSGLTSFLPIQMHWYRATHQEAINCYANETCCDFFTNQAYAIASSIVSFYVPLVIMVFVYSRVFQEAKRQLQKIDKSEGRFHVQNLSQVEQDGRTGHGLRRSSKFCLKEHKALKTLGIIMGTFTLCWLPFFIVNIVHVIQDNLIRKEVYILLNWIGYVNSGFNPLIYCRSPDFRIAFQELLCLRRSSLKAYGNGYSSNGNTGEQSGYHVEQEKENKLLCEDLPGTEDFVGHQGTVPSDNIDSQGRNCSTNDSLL
Sequence of D(2) dopamine receptor (Homo sapiens) (P14416 whole entry, looked up): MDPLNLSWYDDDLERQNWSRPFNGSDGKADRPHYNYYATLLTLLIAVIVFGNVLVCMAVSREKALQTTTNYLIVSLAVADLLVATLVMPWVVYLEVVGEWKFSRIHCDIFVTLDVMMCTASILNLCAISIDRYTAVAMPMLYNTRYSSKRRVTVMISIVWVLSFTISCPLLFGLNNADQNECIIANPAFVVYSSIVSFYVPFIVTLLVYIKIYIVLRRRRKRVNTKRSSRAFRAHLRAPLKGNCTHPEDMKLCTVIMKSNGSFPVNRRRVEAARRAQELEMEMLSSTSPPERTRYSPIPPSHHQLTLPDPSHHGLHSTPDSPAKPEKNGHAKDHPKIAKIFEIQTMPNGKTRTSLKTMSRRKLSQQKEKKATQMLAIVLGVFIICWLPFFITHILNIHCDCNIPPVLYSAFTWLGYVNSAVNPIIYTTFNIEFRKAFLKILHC
Sequence of 5-hydroxytryptamine receptor 2A (Homo sapiens) (P28223 whole entry, looked up): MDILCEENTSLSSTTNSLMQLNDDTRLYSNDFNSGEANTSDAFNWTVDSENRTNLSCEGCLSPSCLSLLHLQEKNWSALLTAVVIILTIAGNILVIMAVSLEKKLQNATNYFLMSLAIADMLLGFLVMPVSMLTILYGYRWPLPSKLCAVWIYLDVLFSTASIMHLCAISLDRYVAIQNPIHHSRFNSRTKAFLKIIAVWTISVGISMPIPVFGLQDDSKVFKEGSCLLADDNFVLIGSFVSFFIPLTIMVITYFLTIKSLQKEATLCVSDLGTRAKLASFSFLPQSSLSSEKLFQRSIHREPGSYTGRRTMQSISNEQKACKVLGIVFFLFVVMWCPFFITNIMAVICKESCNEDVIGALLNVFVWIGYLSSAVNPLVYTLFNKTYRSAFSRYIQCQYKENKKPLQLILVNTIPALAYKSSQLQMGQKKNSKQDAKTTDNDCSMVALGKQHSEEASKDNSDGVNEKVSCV
Sequence of Muscarinic acetylcholine receptor M1 (Homo sapiens) (P11229 whole entry, looked up): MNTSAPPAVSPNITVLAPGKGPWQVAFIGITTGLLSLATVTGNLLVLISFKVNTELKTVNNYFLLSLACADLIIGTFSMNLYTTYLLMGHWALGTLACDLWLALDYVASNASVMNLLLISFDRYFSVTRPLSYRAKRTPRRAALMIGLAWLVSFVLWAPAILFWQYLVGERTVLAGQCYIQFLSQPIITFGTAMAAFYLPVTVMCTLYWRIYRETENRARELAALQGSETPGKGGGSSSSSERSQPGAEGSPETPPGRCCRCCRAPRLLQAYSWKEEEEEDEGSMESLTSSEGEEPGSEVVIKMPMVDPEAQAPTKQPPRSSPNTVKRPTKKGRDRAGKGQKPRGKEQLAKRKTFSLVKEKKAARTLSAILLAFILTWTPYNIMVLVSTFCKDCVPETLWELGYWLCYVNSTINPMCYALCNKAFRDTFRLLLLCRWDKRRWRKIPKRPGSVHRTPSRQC

CC(COC(=O)c1ccccc1)OC(=O)c1ccccc1 (centres undefined)
inactive: Potency [1] | Potency [2] | Potency [3] | Potency [4] | Potency [5] | Potency [6] | Potency [7] | Potency [8] | Potency [9] | Potency [10] | Potency [11] | Potency [12] | Potency [13] | Potency [14] | Potency [15] | Potency [16] | Potency [17] | Potency [18]

C=CCCC
inactive: Potency [1] | Potency [2] | Potency [3] | Potency [4] | Potency [5] | Potency [6] | Potency [7] | Potency [8] | Potency [9] | Potency [10] | Potency [11] | Potency [12] | Potency [13] | Potency [14] | Potency [15] | Potency [17] | Potency [18]

N=C(N)c1ccccc1
inactive: Potency [1] | Potency [2] | Potency [3] | Potency [4] | Potency [5] | Potency [6] | Potency [7] | Potency [8] | Potency [9] | Potency [10] | Potency [11] | Potency [12] | Potency [14] | Potency [15] | Potency [16] | Potency [19] | Potency [18]

CCCCCCCCCCCCCCCCBr
inactive: activity change, negative = cytotoxicity [1] 3.53% [at 19 µM] | activity, positive = activation [2] -1.44% [at 19 µM] | activity change [3] 0.0207% [at 11.8 µM, stronger effect = higher value] | activation [4] 1.03% [at 15.8 µM] | activation [5] -1.9% [at 13.6 µM] | activity change, negative = cytotoxicity [6] 0.899% [at 13.5 µM] | activity change, negative = cytotoxicity [7] 0.7% [at 13.5 µM] | activation [9] 4.11% [at 13.5 µM] | activation [11] -4.48% [at 15.9 µM] | activity, negative = inhibition [12] -1.85% [at 12.6 µM] | activation [14] -0.367% [at 19 µM] | activity change, negative = inhibition [15] -0.0105% [at 18.9 µM] | activity change, negative = inhibition [16] -0.441% [at 19 µM] | activation [19] -6.98% [at 19 µM] | activation [17] -0.697% [at 19 µM] | activity change, negative = inhibition [18] -0.776% [at 18.9 µM]

C1CSCCS1
inactive: Potency [1] | Potency [2] | Potency [3] | Potency [4] | Potency [5] | Potency [6] | Potency [7] | Potency [8] | Potency [10] | Potency [12] | Potency [13] | Potency [14] | Potency [15] | Potency [16] | Potency [19] | Potency [17] | Potency [18]

C[C@@H]1O[C@@H](OC[C@H]2O[C@@H](Oc3c(-c4ccc(O)c(O)c4)oc4cc(O)cc(O)c4c3=O)[C@H](O)[C@@H](O)[C@@H]2O)[C@H](O)[C@H](O)[C@H]1O
inactive: Potency [1] | Potency [2] | Potency [3] | Potency [4] | Potency [5] | Potency [6] | Potency [8] | Potency [9] | Potency [10] | Potency [11] | Potency [12] | Potency [13] | Potency [14] | Potency [15] | Potency [16] | Potency [18]

CC(C)C(=O)OCCOc1ccccc1
inactive: Potency [1] | Potency [2] | Potency [3] | Potency [4] | Potency [5] | Potency [6] | Potency [7] | Potency [8] | Potency [9] | Potency [10] | Potency [11] | Potency [12] | Potency [13] | Potency [14] | Potency [16] | Potency [19] | Potency [17] | Potency [18]
